The record followed here is PubChem BioAssay AID1489 (National Center for Advancing Translational Sciences (NCATS), 2009).

Inconclusive results are not listed. A call without a number means that no potency is given here. Active and inactive are the calls of the source. The call rests on the fitted dose curve; in most records, active means well fitted antagonist curve with a large enough effect in the main read-out, with a control signal flat; inconclusive means small, poorly fitted or top-dose-only effect; inactive means no such curve, though single readings can be large or run the other way.

The assay deals with Neuropeptide S receptor (Homo sapiens) (UniProt Q6W5P4). Put plainly: Confirmation Concentration-Response Assay for Antagonists of the Neuropeptide S Receptor: Calcium Signal Transduction. To be noted: CHO-NPSR cells, NPS-induced calcium flux, FDSS; series mostly up to 19.3 µM. From the text: NIH Chemical Genomics Center [NCGC] NIH Molecular Libraries Probe Production centers Network [MLPCN] MLPCN Grant: X01-DA026210-01 Assay Submitter (PI): Heilig, Markus Alexander NCGC Assay Overview: Neuropeptide S receptor (NPSR), previously known as GPR154, is a recently de-orphanized G protein coupled receptor. Its endogenous ligand is the 20 amino acids peptide Neuropeptide S (NPS). […] NPS and its receptor are found in various tissues. Specifically they are highly expressed in brain areas that have been implicated in modulation of arousal, stress and anxiety. Central administration of NPS in mice produces an unusual profile of activity by inducing wakefulness and arousal, while at the same time suppressing anxiety. Therefore, NPSR may represent a novel drug target for the treatment of sleep and anxiety disorders. To identify NPSR antagonists, we developed a cell-based assay with transfected NPS receptor. NPS can stimulate the production of cAMP as well as release intracellular calcium in Chinese hamster ovary cells stably expressing NPS receptor. This change in intracellular calcium can be detected using a calcium indicator dye on a calcium imaging plate reader system (FDSS).
Neuropeptide S receptor (Homo sapiens), sequence (Q6W5P4 whole entry, looked up): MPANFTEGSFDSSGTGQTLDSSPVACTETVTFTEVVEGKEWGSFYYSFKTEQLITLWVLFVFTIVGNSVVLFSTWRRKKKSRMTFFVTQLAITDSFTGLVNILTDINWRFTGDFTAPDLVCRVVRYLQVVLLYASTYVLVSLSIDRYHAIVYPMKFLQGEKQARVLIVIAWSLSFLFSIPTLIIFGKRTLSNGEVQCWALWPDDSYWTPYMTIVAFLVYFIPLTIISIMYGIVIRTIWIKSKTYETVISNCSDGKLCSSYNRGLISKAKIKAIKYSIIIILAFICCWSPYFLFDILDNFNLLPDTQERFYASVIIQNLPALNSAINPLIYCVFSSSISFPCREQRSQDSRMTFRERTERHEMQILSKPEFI
NCGC Assay Protocol Summary: A Chinese hamster ovary (CHO) cell line stably expressing the NPS receptor (CHO-NPSR) was obtained from Dr. Heilig lab at NIAAA and maintained in F-12 Kaighn's media (Invitrogen, Carlsbad, CA, 21127) supplemented with 10 % FBS, 100 units/ml penicillin, 100 ug/ml streptomycin and 250 ug/ml geneticin at 37C, 5% CO2 in a humidified atmosphere. Before the assay, aliquots of cells were frozen and stored at -135C. The assay was performed on a FDSS-7000 kinetic plate reader in 1536-well format. For both agonist (1-220s) and antagonist (221-400s) phases, the maximums of kinetic fluorescence responses were converted separately into text files using the instrument's software data export utility. Data for agonist response were normalized to the controls for basal activity (DMSO only) and 100% activation (NPS). […] AC50 values were determined from concentration-response data modeled with the standard Hill equation. NPS 1536-well FDSS assay protocol: (1) Frozen CHO-NPSR cells were thaw, washed once with fresh media and resuspended in F-12 Kaighn's media supplemented with 10 % FBS, 100 units/ml penicillin and 100 ug/ml streptomycin. Cells were plated at 3 ul/well (1200 cells) to black, clear-bottom, tissue-culture treated 1536-well plates, and then cultured at 37C, 5 % CO2 for 16 to 30 hours. (2) Add 3 ul of calcium dye (from High Performance PBX Calcium Assay Kit, BD Biosciences). The calcium dye was prepared according to the manufactory's instruction. (3) Incubation at 37C, 5 % CO2 for 60 to 120 min. (4) Load plates to FDSS-7000. The following steps were performed on FDSS-7000. (5) Record fluorescent background (Ex 480 nm, Em 520-560 nm) for 10 s. (6) Add 23 nl/well of compound in DMSO solution. The final titration for each compound was between 0.6 nM and 46 uM. Record agonist response for 210 s. (7) Add 2 ul of stimulation reagent (1X HBSS buffer, 0.1% BSA, 60 nM NPS). Record antagonist response for 140 s. Keywords: MLSMR, MLPCN, NIH Roadmap, qHTS, NCGC, NPS, Neuropeptide S Antagonists
(In general: Calcium flux is commonly read through the fluorescence of an indicator in the cells.)
For the molecule `Cn1c(COc2ccccc2)nnc1SCc1cc(=O)[nH]c2ccccc12`, the Potency result was “inactive”. Then `Cc1ccc(Nc2cc(C)nn2-c2nc(C)cc(C)n2)cc1`, with “inactive”. In the case of `CCC(C)n1c(=O)c(C(=O)Nc2ccccc2S(N)(=O)=O)c(O)c2ccccc21` (stereo not given), the Potency entry was “inactive”. With `O=C(NCCCN1CCOCC1)c1cc2c(=O)[nH]c3ccccc3c2s1` the entry was “inactive”. Take `COCCCn1c(SCc2cc(=O)[nH]c3ccccc23)nnc1-c1ccco1`: the Potency result is “inactive”.

As for `CCn1cc(C(=O)NCC2CCCO2)c(=O)c2cc(S(=O)(=O)N3CCCCCC3)ccc21` (stereo not given), the Potency entry was “inactive”. Then `Cc1cccc(-c2nnc(SCc3cc(=O)[nH]c4ccccc34)n2C)c1`, with “inactive”; and `COc1cccc2sc(Nc3nc(-c4ccccn4)cs3)nc12`, with 3.16 µM (active). With `Cc1nn(C)cc1/C=N/NC(=S)Nc1ccccc1` the entry was “inactive”; with `COc1ccc(/C=C2\CCCC3C2=NN(C(=O)c2ccco2)C3c2ccc(OC)c(OC)c2)cc1OC` (stereo not given), “inactive”; with `CN(C)c1nc(=Nc2cccc(Cl)c2)ss1`, “inactive”.

`COc1ccc(OC)c(C2C(C(=O)Nc3nc4ccccc4s3)=C(C)NC3=C2C(=O)CCC3)c1` (stereo not given): the Potency was 2.82 µM (active).

As to `CCOC(=O)c1cnc(-n2nc(C)cc2C)nc1NC1CCCC1`, the Potency was 2.82 µM (active). Then `CS(=O)(=O)c1nc(-c2ccccc2)cc(C(F)(F)F)n1`, with 7.94 µM (active).

`C/C(=N\Nc1ncc(Cl)cc1Cl)c1ccccn1`: the Potency was 2.51 µM (active).

For the molecule `COC(=O)c1ccc(C(=O)OC)c(NC(=O)CSc2cccc[n+]2[O-])c1`, the Potency entry was “inactive”. With `Cc1ccc2nc3ccc(N4CCCCCCC4)nn3c(=O)c2c1` the entry was “inactive”; with `Nc1ccc(-c2nc3c(Cl)cc(N)cc3[nH]2)cc1`, “inactive”.

Consider `c1cncc(-c2nc(-c3ccco3)cs2)c1`, for which the Potency entry is “inactive”. With `N=C1c2ccccc2CN1c1ccc(N2CCOCC2)c(S(=O)(=O)Nc2ccc(Cl)cc2)c1` the figure was 1.41 µM (active). Then `Cc1nn(C(=O)c2cccs2)c(N)c1-c1ccccc1`, with “inactive”; and `CN(CC(=O)NCc1ccc(F)cc1)S(=O)(=O)c1cccc2nsnc12`, with “inactive”; and `O=C(/C=C/c1ccco1)NC(=S)Nc1nc(-c2ccc3ccccc3c2)cs1`, with “inactive”.

With `O=C(c1ccccc1-c1nc2ccccc2[nH]1)N1CCCCC1`, the Potency entry is “inactive”. Then `CCCCCN1C=CC=C/C1=C\C=C(C#N)C#N`, with “inactive”; and `Cc1cccnc1NC(=O)c1c(O)c2cccc3c2n(c1=O)CCC3`, with “inactive”.

Take `C=CCn1c(SCCN2C(=O)c3ccccc3C2=O)nc2scc(-c3ccccc3)c2c1=O`: the Potency result was “inactive”. Then `C/C(=N\NC(=S)NC1CCCCC1)c1c(F)cccc1F`, with “inactive”; and `CCc1ccc2oc(-c3cc(N)cc(C)c3O)nc2c1`, with “inactive”; and `C=CCNC(=O)/C(C#N)=C/c1cn(-c2ccccc2)nc1-c1ccc(OC)c([N+](=O)[O-])c1`, with “inactive”. `Cc1ccc(/C=C2\SC(=S)N(CC(=O)Nc3ncc(Cc4ccccc4Cl)s3)C2=O)cc1`: the Potency result is “inactive”.

For `O=C(O)C1CCN(c2nc(-c3ccccc3)nc3c2oc2ccccc23)CC1`, the Potency result is “inactive”. With `COc1ccc(-c2cc(N)n(S(=O)(=O)c3c(F)c(F)c(F)c(F)c3F)n2)cc1OC` the figure was 7.08 µM (active).

For the molecule `COCCCn1cnc2c(c1=O)c1nc3ccccc3nc1n2CCc1ccccc1`, the Potency result was “inactive”. For `CC1CCCCN1S(=O)(=O)c1ccc(C(=O)Nc2sccc2C(N)=O)cc1` (stereo not given), the Potency was 12.6 µM (active).

Turning to `Cc1cc2nc3ccc(=[N+](C)C)cc-3sc2cc1N`, the Potency result is “inactive”.

Regarding `CCOC(=O)c1cnc(-n2nc(C)cc2C)nc1Nc1ccc(C)cc1`, the Potency result is “inactive”. Then `Cc1ccc(-n2ncc3c(NCc4ccc5c(c4)OCO5)ncnc32)c(C)c1`, with “inactive”. As to `CCN(CC)S(=O)(=O)c1ccc2c(c1)nc(SC(C)C(N)=O)n2-c1ccc(OC)cc1` (stereo not given), the Potency entry was “inactive”. With `COc1ccccc1-c1nnc(SC2CCc3ccccc3NC2=O)s1` (stereo not given) the entry was “inactive”.
